Screens as filed in PubChem.
Rows were chosen to be rich in hits. Some 5.2% of all compounds tested hit in one or more screens of this group.
Vif imaging – HIV Vif inhibition | inhibition, % at 7.49 µM | actives 0.35% (n = 340,000) | AID 602346 | HEK293T cells, Vif self-association by quenched fluorescence, imaging, 24 h; in the data active = inhibition above about 50%, passing the limit was not always enough
SMARCA2 act – activators of SMARCA2 function | activation, % at 9.1 µM | actives 1% (n = 370,000) | MG213 cells, MMTV-luciferase reporter, dexamethasone, overnight; in the data active = activation above about 7.8%
SKN-1 block – blocks SKN-1 activity in C. elegans; C. elegans VP596 Pgst-4::GFP/RFP ratio, acrylamide-induced, 24 h; inhibition, % at 21.8 µM; actives 0.49% (n = 360,000);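 active = interference check ratio from 0.5 to 1.5 plus GFP to RFP signal ratio inhibition reaching or exceeding a fixed threshold, cut at about 30% in these data, passing the limit was not always enough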
NR3A LBD binder – NR3A (human) ligand-binding domain modulation. actives 2.5% (n = 340,000). NR3A LBD differential scanning fluorimetry, Tm shift; 0% = protein alone, 100% = glycine-bound protein. Tm shift relative to glycine control, % at 25 µM;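 active = melting temperature shift of at least 10% of the positive control shift, at one fixed dose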
esBAF inh – SWI/SNF esBAF complex inhibition. mouse ES cells, Bmi1-luciferase knock-in reporter, 24 h; 100% = twice the neutral-well signal. reporter increase, % at 12.5 µM. actives 2% (n = 350,000); in the data active = activation above about 40%;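 note: a rise in the Bmi1 reporter signal indicates esBAF inhibition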
NadD inh – inhibitors of Staphylococcus aureus NadD; purified NadD enzyme, colorimetric absorbance read-out; actives 0.78% (n = 360,000); inhibition, % at 20 µM; AID 602399; in the data active = inhibition above about 26%
SMARCA2 conf – confirmation of SMARCA2 (BRM) function activators | shares compounds with SMARCA2 act | MG213 cells, MMTV-luciferase with dexamethasone, luminescence, overnight; MG213 cells expressing E1A, Rb sequestered; DMSO wells 0%, reference activator 100% | activation, % at 9.1 µM | actives 30% (n = 3,500) | AID 652260;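 active = activation above its plate's cutoff, the mean activation of tested wells plus 3 SD, cut at about 7.9% in these data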
GAL4-VP16 Luc – counter-screen for SMARCA2 activators: GAL4-VP16 luciferase reporter activation | shares compounds with SMARCA2 act | HEK293 GAL4-VP16 pG5luc reporter, luciferase luminescence; scaled: DMSO wells 0%, SAHA wells 100% | activation, % at 9.1 µM | actives 41% (n = 3,500) | AID 686939;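 active = activation above the solvent-only control well mean plus 3 SD, averaged across control plates, cut at about 5.2% in these data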
Each line names hits and unclear results; the compound was inactive in the other large screens (follow-up assays come after a bar, where shown).

N#CCSc1nc2ccccc2c(=O)n1CC1CCCC1	none
COc1ccc(C2=Nn3c(nnc3-c3ccccc3F)SC2)cc1OC1CCCC1	SMARCA2 act 16.9 | SMARCA2 conf 30.5 | GAL4-VP16 Luc 20.5
Cc1cc(N2CCOCC2)ccc1/C=C1\NC(=O)N(CC(=O)Nc2ccc(F)cc2)C1=O	none (no result: esBAF inh)
CN(C)CC(=O)Nc1ccc2c(c1)[C@@H]1C[C@@H](CC(=O)NCC3CC3)O[C@H](CO)[C@@H]1O2	none (no result: Vif imaging, SMARCA2 act, SKN-1 block, NR3A LBD binder, NadD inh)
Cc1ccc(C(=O)CC(SCC(=O)O)c2ccc([N+](=O)[O-])cc2)cc1 (centres undefined)	none (no result: Vif imaging, esBAF inh)
C=C(C)CN=C1SC(C(=O)Nc2sc3c(c2C(=O)OC)CCC3)C(N)=C1C(N)=O (centres undefined)	none (no result: esBAF inh)
O=C(C[C@H]1CC[C@H](NC(=O)c2ccccc2)[C@@H](CO)O1)NCc1ccc(Oc2ccccc2)cc1	none (no result: Vif imaging, SMARCA2 act, SKN-1 block, NR3A LBD binder, NadD inh)
COC(=O)c1ccc(-c2ccc(/C=N/N3C(=O)C4C5C=CC(C6CC56)C4C3=O)o2)cc1 (centres undefined)	SMARCA2 act 9.0 (no result: esBAF inh) | SMARCA2 conf inactive | GAL4-VP16 Luc 5.9
COc1ccccc1Nc1nc(N)nc(CSC(=S)N2CCN(c3ccccc3)CC2)n1	SMARCA2 act 8.7 (no result: esBAF inh) | SMARCA2 conf inactive | GAL4-VP16 Luc inactive
CN(C)c1cccc(C(=O)Nc2cccc(S(=O)(=O)NC3=NCCC3)c2)c1	SMARCA2 act 8.3, esBAF inh 54.8 | SMARCA2 conf 14.6 | GAL4-VP16 Luc 5.3
CCN1CCN(c2ccc(S(=O)(=O)N3CCCCC3)cc2NC(=O)/C=C/c2ccc([N+](=O)[O-])cc2)CC1	SMARCA2 act 15 | SMARCA2 conf 23 | GAL4-VP16 Luc inactive
CCCCN1C(=O)C(CC(=O)NCCCN(C)C)CC(C(=O)N(C(C)C)C(C)C)=C1C (centres undefined)	SMARCA2 act 13 (no result: Vif imaging, NR3A LBD binder, esBAF inh) | SMARCA2 conf inactive | GAL4-VP16 Luc inactive
COc1ccc(C(=O)N/N=C/c2cccnc2)cc1	SMARCA2 act 11 | SMARCA2 conf inactive | GAL4-VP16 Luc inactive
C[C@@H]1CCCCO[C@@H](CN(C)Cc2ccc(Cl)c(Cl)c2)[C@H](C)CN([C@@H](C)CO)C(=O)c2cc(NC(=O)C3CCCCC3)ccc2O1	none (no result: Vif imaging, SMARCA2 act, SKN-1 block, NR3A LBD binder, NadD inh)
O=[N+]([O-])c1ccc(Cl)c(S(=O)(=O)Nc2ccc3cn[nH]c3c2)c1	none
S=C1SCN(Cc2cccnc2)CN1Cc1cccnc1	SMARCA2 act 12.1 (no result: esBAF inh) | SMARCA2 conf inactive | GAL4-VP16 Luc inactive
CCCCNc1nc(N)nc(-c2cc(Cl)ccc2O)n1	SMARCA2 act 17, NR3A LBD binder 18 (no result: Vif imaging, esBAF inh) | SMARCA2 conf 14 | GAL4-VP16 Luc 13
O=C(NCc1cccs1)c1ccc([N+](=O)[O-])cc1Cl	SMARCA2 act 13 (no result: Vif imaging, esBAF inh) | SMARCA2 conf inactive | GAL4-VP16 Luc inactive
COc1ccc(C2=Nn3c(nnc3-c3cccnc3)SC2)cc1	SMARCA2 act 9.7 | SMARCA2 conf inactive | GAL4-VP16 Luc inactive
O=C(CS(=O)c1ccc(C(F)(F)F)cc1[N+](=O)[O-])Oc1ccc(Cl)cc1 (centres undefined)	SMARCA2 act 11.0 | SMARCA2 conf 14.1 | GAL4-VP16 Luc inactive
COc1ccc(C2=Nc3ccccc3N(C(=O)c3ccncc3)C2C(=O)NC(C)C)cc1 (centres undefined)	SMARCA2 act 9.7 (no result: Vif imaging, NR3A LBD binder, esBAF inh, NadD inh) | SMARCA2 conf inactive | GAL4-VP16 Luc inactive
COc1ccc(CN(C)C[C@@H]2Oc3c(NC(=O)c4cnccn4)cccc3C(=O)N([C@H](C)CO)C[C@H]2C)cc1	none (no result: Vif imaging, SMARCA2 act, SKN-1 block, NR3A LBD binder, NadD inh)
C[C@H]1CN([C@@H](C)CO)C(=O)Cc2cc(NS(=O)(=O)c3ccc(F)cc3)ccc2O[C@@H]1CN(C)Cc1ccc(Oc2ccccc2)cc1	none (no result: Vif imaging, SMARCA2 act, SKN-1 block, NR3A LBD binder, NadD inh)
CCS(=O)(=O)NCC[C@@H]1CC[C@H](NS(=O)(=O)c2cccc(Cl)c2)[C@H](CO)O1	none (no result: Vif imaging, SMARCA2 act, SKN-1 block, NR3A LBD binder, NadD inh)
COC(=O)c1c(-c2cccnc2)csc1NC(=O)c1ccc2c(c1)OCO2	SMARCA2 act 9.4 (no result: esBAF inh) | SMARCA2 conf inactive | GAL4-VP16 Luc 15.3
CN(C)CC#Cc1cccc(-c2nc(C(=O)NCCCN3CCOCC3)cc3c2[C@H](CCO)N(S(=O)C(C)(C)C)C3)c1 (some centres undefined)	none (no result: Vif imaging, SMARCA2 act, SKN-1 block, NR3A LBD binder, NadD inh)
Cc1noc(C)c1S(=O)(=O)Nc1ccc2c(c1)C(=O)N([C@@H](C)CO)C[C@@H](C)[C@H](CN(C)S(=O)(=O)c1cn(C)cn1)OCCCC[C@@H](C)O2	none (no result: Vif imaging, SMARCA2 act, SKN-1 block, NR3A LBD binder, NadD inh)
Clc1ccc(-c2nc3ccc(Cl)cn3c2Cc2ccsc2)cc1	SMARCA2 act 11, esBAF inh 71 (no result: Vif imaging, NR3A LBD binder) | SMARCA2 conf 8.9 | GAL4-VP16 Luc inactive
CCNC(=O)Nc1ccc2c(c1)C(=O)N(C)[C@H]1CC[C@@H](CC(=O)NCc3ccc(F)cc3)O[C@H]1CO2	none (no result: Vif imaging, SMARCA2 act, SKN-1 block, NR3A LBD binder, NadD inh)
C[C@H](CO)N1C[C@H](C)[C@@H](CN(C)C(=O)CN(C)C)Oc2cc(C#C[C@@H](C)O)ccc2S1(=O)=O	none (no result: Vif imaging, SMARCA2 act, SKN-1 block, NR3A LBD binder, NadD inh)
O=C(Nc1ccc(NC(=O)c2ccco2)nc1)c1ccco1	none (no result: esBAF inh)
COc1ccccc1/C=C/C(=O)Nc1ccc2c(c1)CCC2	SMARCA2 act 8.9 (no result: esBAF inh) | SMARCA2 conf inactive | GAL4-VP16 Luc 14
Nc1nnc(-c2ccc(Cl)cc2Cl)s1	SMARCA2 act 12, NR3A LBD binder 12 (no result: esBAF inh) | SMARCA2 conf inactive | GAL4-VP16 Luc 8.2
COc1ccccc1OCc1nc2ccccc2n1C	SMARCA2 act 10, esBAF inh 48 | SMARCA2 conf 12 | GAL4-VP16 Luc 7.5
Clc1ccccc1OCc1nc(-c2ccccn2)no1	SMARCA2 act 12, NR3A LBD binder 11 (no result: Vif imaging) | SMARCA2 conf 15 | GAL4-VP16 Luc 8.7
Cn1c(NCc2ccc(Cl)cc2)nc2ccccc21	SMARCA2 act 8.3, esBAF inh 71.3 | SMARCA2 conf 8.3 | GAL4-VP16 Luc 11.0
CCOc1ccc(CCNC(=O)C2CC(=O)N(CCc3ccccc3)C2)cc1OCC (centres undefined)	none
COc1cc(/C=N/NC(=O)c2cc[n+]([O-])cc2)ccc1O	Vif imaging inconclusive
COC(=O)c1sc(NC(=O)COc2cccc3ccccc23)nc1C	SMARCA2 act 10.4 (no result: esBAF inh) | SMARCA2 conf inactive | GAL4-VP16 Luc inactive
CC(C)C[C@H]1CNC(=S)N1CC1CCCN1C[C@H](Cc1ccc(O)cc1)N1C[C@H](Cc2ccccc2)N(CC2CCCCC2)C1=S (some centres undefined)	none
C/C(=N\NC(=O)c1nnn(-c2nonc2N)c1C)c1ccc(OCc2ccccc2)cc1	SMARCA2 act 14 | SMARCA2 conf inactive | GAL4-VP16 Luc 6.1
CCC(=O)N1[C@H](CO)[C@H]2c3ccccc3N(C(=O)Nc3ccccc3Cl)C[C@H]21	none (no result: Vif imaging, SMARCA2 act, SKN-1 block, NR3A LBD binder, NadD inh)
